ChEMBL document CHEMBL2218924, “A broad activity screen in support of a chemogenomic map for kinase signalling research and drug discovery” (Biochem J, 2013)

target: T1, Myotonin-protein kinase (Homo sapiens) (UniProt Q09013); settings: at 1 µM
T1 sequence (whole entry): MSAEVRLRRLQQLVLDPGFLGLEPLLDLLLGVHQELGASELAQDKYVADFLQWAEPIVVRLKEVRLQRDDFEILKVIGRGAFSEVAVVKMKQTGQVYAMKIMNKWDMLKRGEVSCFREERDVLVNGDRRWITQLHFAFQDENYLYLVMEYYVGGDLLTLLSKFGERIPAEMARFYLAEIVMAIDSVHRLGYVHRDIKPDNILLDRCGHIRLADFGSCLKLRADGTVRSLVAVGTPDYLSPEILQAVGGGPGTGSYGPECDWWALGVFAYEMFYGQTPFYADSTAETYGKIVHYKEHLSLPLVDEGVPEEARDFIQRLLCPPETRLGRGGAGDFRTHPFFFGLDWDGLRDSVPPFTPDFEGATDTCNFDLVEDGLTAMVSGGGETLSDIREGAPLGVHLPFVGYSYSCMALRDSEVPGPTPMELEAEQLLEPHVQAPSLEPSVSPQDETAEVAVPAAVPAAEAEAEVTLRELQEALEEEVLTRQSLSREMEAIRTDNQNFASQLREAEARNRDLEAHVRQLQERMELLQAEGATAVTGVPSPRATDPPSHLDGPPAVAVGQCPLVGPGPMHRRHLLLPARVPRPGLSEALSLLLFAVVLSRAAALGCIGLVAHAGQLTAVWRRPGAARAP

Row | Compound | residual activity [%]
1 | CC(C)(C)c1cc(C=C(C#N)C#N)cc(Br)c1O | 98
2 | N/C(=N\[N+](=O)[O-])N/N=C\c1ccc(-c2cccc([N+](=O)[O-])c2)o1 | 98
3 | CC(C)[C@H](CO)Nc1nc(Nc2cccc(Cl)c2)c2ncn(C(C)C)c2n1 | 98
4 | COc1ccc2c(c[n+](C)c3c4cc5c(cc4ccc23)OCO5)c1OC | 111
5 | O=c1[nH]c2ccccc2n1C1CCN(Cc2ccc(-c3nc4cc5[nH]cnc5cc4nc3-c3ccccc3)cc2)CC1 | 133
6 | CCn1cnc2c(Nc3cccc(Cl)c3)nc(N[C@@H]3CCCC[C@@H]3N)nc21 | 123
7 | COC(=O)[C@@]1(O)C[C@H]2O[C@]1(C)n1c3ccccc3c3c4c(c5c6ccccc6n2c5c31)C(=O)NC4 | 116
8 | O=C1c2ccccc2-c2nc3nnnn3nc21 | 127
9 | C[S+]([O-])c1ccc(-c2nc(-c3ccc(F)cc3)c(-c3ccncc3)[nH]2)cc1 (configuration not stated) | 122
10 | O=C1Nc2ccc3ncsc3c2/C1=C/c1c[nH]cn1 | 120
11 | O=[N+]([O-])/C=C/c1ccc2c(c1)OCO2 | 137
12 | COc1cc2ncnc(Nc3ccc(OCc4ccccc4)cc3)c2cc1OC | 105
